Targets include RELARELA (p65 homodimer) (Homo sapiens, UniProt Q04206 1-307); p50p50 homodimer (Homo sapiens, UniProt P19838 7-356); RELB subunit;p50 subunit (Homo sapiens;Homo sapiens, UniProt Q01201;P19838 120-401;7-356).
Holding throughout (assay): protein binding microarray; high values mean tight binding
Common to all, as to conditions: dsDNA, one strand shown

Another assay concerns the target T1, p52p52 homodimer (Homo sapiens, UniProt Q00653 4-332).
T1 sequence: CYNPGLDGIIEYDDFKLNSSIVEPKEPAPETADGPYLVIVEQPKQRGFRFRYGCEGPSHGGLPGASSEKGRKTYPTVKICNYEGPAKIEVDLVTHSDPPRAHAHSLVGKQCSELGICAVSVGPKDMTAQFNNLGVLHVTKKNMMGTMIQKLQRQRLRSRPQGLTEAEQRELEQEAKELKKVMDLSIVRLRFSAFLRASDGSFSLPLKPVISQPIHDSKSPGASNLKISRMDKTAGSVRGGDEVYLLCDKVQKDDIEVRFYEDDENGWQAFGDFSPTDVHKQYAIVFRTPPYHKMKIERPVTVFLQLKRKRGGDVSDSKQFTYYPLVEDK

The target of assay [1] is RELA (p65) subunit of heterodimer;p50 subunit (Homo sapiens;Homo sapiens, UniProt Q04206;P19838 1-307;7-356).
The target of assay [2] is RELA (p65) subunit of heterodimer;p52 subunit (Homo sapiens;Homo sapiens, UniProt Q04206;Q00653 1-307;4-332).
The target in the next assay is T2, RELB subunit;p52 subunit (Homo sapiens;Homo sapiens, UniProt Q01201;Q00653 120-401;4-332).
T2 sequence 1: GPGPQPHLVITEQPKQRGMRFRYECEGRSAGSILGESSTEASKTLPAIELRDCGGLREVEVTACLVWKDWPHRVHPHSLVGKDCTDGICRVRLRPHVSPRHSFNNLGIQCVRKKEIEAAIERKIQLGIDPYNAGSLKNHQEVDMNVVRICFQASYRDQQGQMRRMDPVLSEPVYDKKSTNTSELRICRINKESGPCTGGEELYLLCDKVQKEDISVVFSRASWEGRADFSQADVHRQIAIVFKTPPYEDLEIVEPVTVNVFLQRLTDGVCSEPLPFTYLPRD
T2 sequence 2: T1 sequence

The target in assay [3] is C-Rel subunit;p50 subunit (Homo sapiens;Homo sapiens, UniProt Q04864;P19838 1-285;7-356).
The target in assay [4] is T3, C-Rel subunit;p52 subunit (Homo sapiens;Homo sapiens, UniProt Q04864;Q00653 1-285;4-332).
T3 sequence 1: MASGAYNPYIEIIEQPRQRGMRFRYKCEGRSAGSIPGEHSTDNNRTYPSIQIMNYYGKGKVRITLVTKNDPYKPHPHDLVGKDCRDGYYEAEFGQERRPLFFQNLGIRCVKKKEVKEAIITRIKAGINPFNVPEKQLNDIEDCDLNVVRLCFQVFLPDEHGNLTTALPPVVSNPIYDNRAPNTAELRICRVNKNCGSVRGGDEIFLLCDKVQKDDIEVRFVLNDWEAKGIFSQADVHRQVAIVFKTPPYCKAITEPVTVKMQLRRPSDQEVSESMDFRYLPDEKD
T3 sequence 2: T1 sequence

p50p50 homodimer, sequence (P19838 7-356): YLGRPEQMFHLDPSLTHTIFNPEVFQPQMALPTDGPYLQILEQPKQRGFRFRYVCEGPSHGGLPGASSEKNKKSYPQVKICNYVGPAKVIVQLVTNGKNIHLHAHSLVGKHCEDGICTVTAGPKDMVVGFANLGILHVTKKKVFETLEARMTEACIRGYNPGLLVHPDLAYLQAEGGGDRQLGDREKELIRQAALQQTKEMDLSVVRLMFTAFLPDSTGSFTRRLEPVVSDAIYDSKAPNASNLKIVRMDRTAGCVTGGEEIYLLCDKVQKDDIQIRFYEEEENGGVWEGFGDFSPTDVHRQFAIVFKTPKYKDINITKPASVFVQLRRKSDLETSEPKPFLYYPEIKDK
RELARELA (p65 homodimer), sequence (Q04206 1-307): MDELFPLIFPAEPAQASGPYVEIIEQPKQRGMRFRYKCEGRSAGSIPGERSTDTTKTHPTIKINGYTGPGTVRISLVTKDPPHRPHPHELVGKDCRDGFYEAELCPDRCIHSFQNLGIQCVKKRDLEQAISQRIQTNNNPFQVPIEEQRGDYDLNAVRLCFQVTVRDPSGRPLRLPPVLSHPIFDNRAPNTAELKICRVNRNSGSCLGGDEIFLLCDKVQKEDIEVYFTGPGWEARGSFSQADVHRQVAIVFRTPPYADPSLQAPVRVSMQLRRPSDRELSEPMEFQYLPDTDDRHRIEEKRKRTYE
RELA (p65) subunit of heterodimer;p50 subunit, sequence (Q04206 1-307, chain 1 of 2): as the sequence (Q04206 1-307) above
RELA (p65) subunit of heterodimer;p50 subunit, sequence (P19838 7-356, chain 2 of 2): as the sequence (P19838 7-356) above

In the case of GGGTGAATCCT, the binding signal in the assay with RELARELA (p65 homodimer) was 0.03 z-score; with p50p50 homodimer it was 0.0518 z-score; with p52p52 homodimer it was 0.368 z-score; in assay [1] it was -0.186 z-score; in [2], 0.102 z-score; in the assay with RELB subunit;p50 subunit, -0.241 z-score. The binding signal with RELB subunit;p52 subunit is -0.135 z-score; in [3], -0.176 z-score; in [4] it was -0.138 z-score.

As for AGATATCTCCT, the binding signal with RELARELA (p65 homodimer) is -0.509 z-score; with p50p50 homodimer, -1.24 z-score; with p52p52 homodimer, -0.623 z-score; in assay [1], -0.927 z-score; in assay [2] it was -1.03 z-score; in the assay with RELB subunit;p50 subunit it was -1.19 z-score. Besides, the binding signal with RELB subunit;p52 subunit is -1.06 z-score; in [3] it was -1.37 z-score; in assay [4], -0.83 z-score.

For GAATTTGTCCC, the binding signal with RELARELA (p65 homodimer) stood at 1.3 z-score; in the assay with p50p50 homodimer, 0.832 z-score; with p52p52 homodimer it was 0.9 z-score; in assay [1] it was 1.01 z-score; in assay [2] it was 0.944 z-score; in the assay with RELB subunit;p50 subunit it was 0.998 z-score. Besides, the binding signal with RELB subunit;p52 subunit amounted to 0.873 z-score; in [3] it was 1.27 z-score; in assay [4], 0.573 z-score.

Take CAATACATCCC: the binding signal was -0.0719 z-score with RELARELA (p65 homodimer); -0.836 z-score with p50p50 homodimer; -0.518 z-score with p52p52 homodimer; -0.774 z-score in assay [1]; -0.7 z-score in [2]; -0.646 z-score with RELB subunit;p50 subunit. Besides, the binding signal with RELB subunit;p52 subunit is -0.575 z-score; in assay [3] it was -0.971 z-score; in assay [4], -0.69 z-score.

Consider CAAAGGCTCCT, for which the binding signal was -0.998 z-score with RELARELA (p65 homodimer); -1.36 z-score with p50p50 homodimer; -0.784 z-score with p52p52 homodimer; -1.16 z-score in [1]; -1.16 z-score in [2]; -1.21 z-score in the assay with RELB subunit;p50 subunit. For the same sequence, the binding signal was -1.07 z-score in the assay with RELB subunit;p52 subunit, -1.99 z-score in assay [3] and -1.13 z-score in [4].

Turning to AGAGAACTCCT, the binding signal with RELARELA (p65 homodimer) was -0.542 z-score; with p50p50 homodimer it was -1.29 z-score; with p52p52 homodimer it was -0.694 z-score; in assay [1] it was -0.888 z-score; in assay [2], -1.06 z-score; in the assay with RELB subunit;p50 subunit, -1.05 z-score. The binding signal in the assay with RELB subunit;p52 subunit is -0.943 z-score; in [3], -1.01 z-score; in assay [4] it was -0.762 z-score.

AAAGTCTCCCC: the binding signal came out at 0.367 z-score with RELARELA (p65 homodimer); 0.818 z-score in the assay with p50p50 homodimer; 0.559 z-score with p52p52 homodimer; 0.733 z-score in assay [1]; 0.654 z-score in assay [2]; 0.78 z-score in the assay with RELB subunit;p50 subunit. The binding signal with RELB subunit;p52 subunit stood at 0.879 z-score; in [3] it was 0.882 z-score; in assay [4], 0.388 z-score.

Consider AGATTACCCCC, for which the binding signal with RELARELA (p65 homodimer) was 0.372 z-score; in the assay with p50p50 homodimer it was 1.19 z-score; with p52p52 homodimer it was 0.936 z-score; in [1] it was 1.24 z-score; in [2] it was 1.2 z-score; with RELB subunit;p50 subunit, 1.18 z-score. For the same sequence, the results for the binding signal (in the assay with RELB subunit;p52 subunit; in assay [3]; in assay [4]) were 1.63 z-score, 1.21 z-score and 1.12 z-score, respectively.

For GAGTACACCCT, the binding signal in the assay with RELARELA (p65 homodimer) is -0.136 z-score; with p50p50 homodimer, -0.892 z-score; with p52p52 homodimer, -0.573 z-score; in assay [1] it was -0.83 z-score; in assay [2], -0.569 z-score; with RELB subunit;p50 subunit it was -0.614 z-score. Further, the binding signal in the assay with RELB subunit;p52 subunit is -0.527 z-score; in [3] it was -0.745 z-score; in [4], -0.376 z-score.

GGAAGTATCCT: the binding signal with RELARELA (p65 homodimer) was -0.066 z-score; in the assay with p50p50 homodimer, -1.38 z-score; with p52p52 homodimer it was -0.457 z-score; in [1] it was -0.799 z-score; in assay [2] it was -0.877 z-score; with RELB subunit;p50 subunit, -1.12 z-score. For the same sequence, the binding signal is -0.866 z-score with RELB subunit;p52 subunit, -1.09 z-score in assay [3] and -0.681 z-score in [4].

Regarding AAGTGCTCCCT, the binding signal in the assay with RELARELA (p65 homodimer) is -0.204 z-score; in the assay with p50p50 homodimer, -0.136 z-score; with p52p52 homodimer, -0.291 z-score; in assay [1], -0.382 z-score; in assay [2], -0.51 z-score; in the assay with RELB subunit;p50 subunit it was -0.322 z-score. Also, the binding signal with RELB subunit;p52 subunit was -0.434 z-score; in assay [3] it was -0.836 z-score; in assay [4] it was -0.646 z-score.

In the case of CAGAACTTCCC, the binding signal with RELARELA (p65 homodimer) is 1.94 z-score; with p50p50 homodimer it was 0.457 z-score; with p52p52 homodimer, 0.196 z-score; in assay [1], 0.921 z-score; in [2], 0.329 z-score; with RELB subunit;p50 subunit it was 0.182 z-score. The binding signal in the assay with RELB subunit;p52 subunit was 0.0935 z-score; in [3], 0.664 z-score; in assay [4], 0.413 z-score.

As to AGATGGTCCCC, the binding signal with RELARELA (p65 homodimer) was -0.243 z-score; with p50p50 homodimer, 0.441 z-score; in the assay with p52p52 homodimer, 0.342 z-score; in assay [1], 0.0737 z-score; in [2], 0.172 z-score; with RELB subunit;p50 subunit it was 0.435 z-score. Besides, the binding signal with RELB subunit;p52 subunit came to 0.355 z-score; in assay [3] it was 0.292 z-score; in assay [4], 0.217 z-score.

As for AAATTTTTCCC, the binding signal with RELARELA (p65 homodimer) was found to be 3.12 z-score; in the assay with p50p50 homodimer it was 1.2 z-score; with p52p52 homodimer, 1.17 z-score; in assay [1] it was 1.78 z-score; in [2], 1.37 z-score; with RELB subunit;p50 subunit, 1.03 z-score. In addition, the binding signal with RELB subunit;p52 subunit stood at 1.38 z-score; in assay [3], 1.97 z-score; in assay [4] it was 1.31 z-score.

On to AAGGTAGCCCC, for which the binding signal was -0.468 z-score in the assay with RELARELA (p65 homodimer); 0.424 z-score with p50p50 homodimer; 0.109 z-score with p52p52 homodimer; -0.162 z-score in assay [1]; 0 z-score in assay [2]; 0.152 z-score with RELB subunit;p50 subunit. Besides, the binding signal is 0.184 z-score with RELB subunit;p52 subunit, 0.249 z-score in [3] and 0.217 z-score in [4].

(Values after PMC3218832.)
